FAS-TE inh: blocks the thioesterase domain of human fatty acid synthase; recombinant FAS-TE, OMFH fluorogenic substrate, fluorescence endpoint; inhibition, % at 15 µM; 0.67% of 360,000 active; P49327;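 active = compounds whose normalised, plate-corrected inhibition of enzyme fluorescence in the single-dose primary screen is 50% or more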;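 note: 0% = DMSO with enzyme and 100% = substrate without enzyme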
Target sequence (P49327 whole entry, looked up, the tested form may be a part): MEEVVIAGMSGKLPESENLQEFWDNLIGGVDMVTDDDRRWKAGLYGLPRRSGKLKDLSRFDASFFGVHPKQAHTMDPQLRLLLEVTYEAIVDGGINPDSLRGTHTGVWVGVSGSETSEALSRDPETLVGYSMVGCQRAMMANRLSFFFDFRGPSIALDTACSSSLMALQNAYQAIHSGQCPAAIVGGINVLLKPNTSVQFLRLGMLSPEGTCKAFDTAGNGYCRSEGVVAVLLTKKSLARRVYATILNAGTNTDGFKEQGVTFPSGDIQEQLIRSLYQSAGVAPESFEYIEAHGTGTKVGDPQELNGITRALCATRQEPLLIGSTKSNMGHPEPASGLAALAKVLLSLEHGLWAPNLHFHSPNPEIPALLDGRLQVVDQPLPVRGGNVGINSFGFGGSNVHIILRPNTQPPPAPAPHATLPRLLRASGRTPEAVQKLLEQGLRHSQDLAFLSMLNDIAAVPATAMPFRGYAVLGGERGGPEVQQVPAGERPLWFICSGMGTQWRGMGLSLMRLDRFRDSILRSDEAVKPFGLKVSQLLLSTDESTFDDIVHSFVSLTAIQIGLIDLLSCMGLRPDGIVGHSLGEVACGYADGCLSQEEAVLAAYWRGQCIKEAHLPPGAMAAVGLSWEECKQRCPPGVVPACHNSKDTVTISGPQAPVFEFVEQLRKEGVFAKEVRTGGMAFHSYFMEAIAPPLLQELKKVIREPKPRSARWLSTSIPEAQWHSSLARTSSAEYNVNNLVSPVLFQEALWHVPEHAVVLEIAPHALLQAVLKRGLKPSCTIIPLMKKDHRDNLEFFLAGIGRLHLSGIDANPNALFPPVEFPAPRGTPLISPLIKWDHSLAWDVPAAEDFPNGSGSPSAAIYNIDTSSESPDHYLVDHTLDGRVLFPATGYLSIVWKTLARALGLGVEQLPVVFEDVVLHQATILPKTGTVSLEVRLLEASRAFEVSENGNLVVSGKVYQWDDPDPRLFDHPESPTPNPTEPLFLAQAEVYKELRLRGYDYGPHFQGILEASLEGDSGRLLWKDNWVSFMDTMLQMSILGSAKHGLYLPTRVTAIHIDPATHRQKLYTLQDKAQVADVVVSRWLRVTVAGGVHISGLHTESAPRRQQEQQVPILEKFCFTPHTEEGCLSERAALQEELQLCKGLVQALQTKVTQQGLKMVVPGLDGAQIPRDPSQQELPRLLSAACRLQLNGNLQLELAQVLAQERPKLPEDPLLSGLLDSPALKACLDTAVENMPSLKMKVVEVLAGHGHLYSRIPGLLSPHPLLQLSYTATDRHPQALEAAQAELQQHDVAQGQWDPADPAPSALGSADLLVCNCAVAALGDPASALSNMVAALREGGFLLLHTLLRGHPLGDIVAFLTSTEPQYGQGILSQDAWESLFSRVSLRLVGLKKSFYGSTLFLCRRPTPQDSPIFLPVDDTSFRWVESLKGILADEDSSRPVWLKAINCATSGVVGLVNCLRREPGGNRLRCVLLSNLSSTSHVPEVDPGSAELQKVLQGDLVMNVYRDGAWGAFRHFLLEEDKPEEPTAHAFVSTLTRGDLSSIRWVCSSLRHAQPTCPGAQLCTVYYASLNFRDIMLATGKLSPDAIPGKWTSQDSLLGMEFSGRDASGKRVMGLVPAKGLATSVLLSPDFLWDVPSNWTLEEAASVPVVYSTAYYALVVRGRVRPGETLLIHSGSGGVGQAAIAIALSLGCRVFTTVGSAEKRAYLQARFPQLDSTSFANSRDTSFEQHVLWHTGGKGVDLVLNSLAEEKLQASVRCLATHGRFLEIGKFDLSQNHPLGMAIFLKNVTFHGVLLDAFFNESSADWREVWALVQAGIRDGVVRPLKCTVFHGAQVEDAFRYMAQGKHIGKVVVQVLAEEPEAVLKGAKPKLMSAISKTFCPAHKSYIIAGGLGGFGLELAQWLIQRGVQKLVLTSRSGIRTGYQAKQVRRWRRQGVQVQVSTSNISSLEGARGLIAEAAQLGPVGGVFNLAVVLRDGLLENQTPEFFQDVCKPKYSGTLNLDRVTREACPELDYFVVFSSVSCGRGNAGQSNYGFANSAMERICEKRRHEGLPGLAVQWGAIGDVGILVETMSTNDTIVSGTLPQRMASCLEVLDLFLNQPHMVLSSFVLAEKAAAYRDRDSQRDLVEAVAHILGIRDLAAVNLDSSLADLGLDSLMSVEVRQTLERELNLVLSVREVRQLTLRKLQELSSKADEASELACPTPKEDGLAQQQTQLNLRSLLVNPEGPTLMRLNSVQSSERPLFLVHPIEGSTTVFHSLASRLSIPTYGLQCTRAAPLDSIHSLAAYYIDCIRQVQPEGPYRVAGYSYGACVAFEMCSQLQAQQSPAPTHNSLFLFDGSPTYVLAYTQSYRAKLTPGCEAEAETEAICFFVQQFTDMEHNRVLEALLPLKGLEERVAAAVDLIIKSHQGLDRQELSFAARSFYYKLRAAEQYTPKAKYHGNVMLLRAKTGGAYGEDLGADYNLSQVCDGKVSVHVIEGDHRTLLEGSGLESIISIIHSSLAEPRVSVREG
CRFR2-BP ag: CRF-BP/CRF-R2 complex agonism; HEK293 CRF-R2/CRF-BP, calcium dye fluorescence (FLIPR); percent of saturating CRF peptide response; activation, % at 13.2 µM; 0.46% of 350,000 active;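 active = activation of at least 50%, plus an integration ratio under a set limit after plate pattern correction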;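 note: plate controls were neutral control wells without compound for no effect and CRF at EC100 for full effect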
CRFBP-R2 block: CRF-BP/CRF-R2 complex antagonism. HEK293 CRF-R2/CRF-BP, CRF-induced calcium fluorescence. AID 588475. 0.59% of 350,000 active. inhibition, % at 11.8 µM;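 active = inhibition of the ligand-induced calcium signal above about 50% at the single tested concentration, limit read from the data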
H9c2 protect: myocardial damage modulation in H9c2 cells | H9c2 cardiomyocytes, H2O2 injury protection, ATPLite, 2 h | protection from H2O2 cell death, % at 20 µM | 0.63% of 360,000 active;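 active = compounds giving at least 50% protection of heart cells from peroxide-induced death in the single-dose screen, raw or plate-pattern-corrected value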;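 note: 0% = DMSO wells with peroxide and 100% = DMSO wells without peroxide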
PfGluPho inh: PfG6PD (Plasmodium falciparum) enzyme inhibition. PfGluPho enzyme, NADPH resazurin-diaphorase fluorescence. inhibition, % at 20 µM. 0.78% of 350,000 active. AID 504690;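 active = inhibition reaching at least a set limit at 20 µM in the primary screen, cut at about 59% in these data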;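 note: 0% = DMSO wells with substrate and 100% = DMSO wells lacking glucose-6-phosphate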
aDG glyco act: increases alpha dystroglycan glycosylation. Pro5-aDG cells, alpha-DG glycosylation AlphaScreen (IIH6); 0% Pro5, 100% B10-LARGE cell signal. activation, % at 10 µM. 0.22% of 360,000 active. AID 624168;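 active = activation of at least 8% versus controls, or a plate z-score of at least 8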;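 note: Pro5 are CHO cells carrying HIG-tagged alpha-DG that lacks glycosylation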
FAS-TE inh conf: confirmation of human fatty acid synthase thioesterase inhibitors; shares compounds with FAS-TE inh; recombinant FAS-TE, OMFH fluorogenic substrate, fluorescence; inhibition, % at 15 µM; 45% of 2,300 active; AID 624325;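 active = compounds inhibiting the enzyme by at least 50% at 15 µM in any one of the replicates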;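 note: 0% = enzyme with DMSO only and 100% = wells lacking enzyme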
The depositor's hits bear a star; nt = not tested or not shown. This is a sample that favours compounds with a hit; in the whole collection about 3.2% have one here.

SMILES | FAS-TE inh | CRFR2-BP ag | CRFBP-R2 block | H9c2 protect | PfGluPho inh | aDG glyco act | FAS-TE inh conf
COc1ccc(-c2c(C#N)sc(C(N)=O)c2-c2ccc(OC)cc2)cc1 | 60* | 0 | -1 | 11 | -38 | 0 | 47
O=C(COC(=O)c1ccc(F)cc1F)Nc1ccc2c(c1)OCO2 | -1 | -1 | 0 | 1 | 7 | 0 | nt
Cc1ccc(CN2CC(=O)N3[C@H]4c5ccccc5OC[C@@H]4[C@H](c4ccccc4)[C@]3(C)C2=O)cc1 | 51* | 3 | -10 | -5 | 0 | 1 | 32
O=C(CN1C(=O)NC2(CCCCCC2)C1=O)Nc1ccc(Cl)c([N+](=O)[O-])c1 | 58* | 0 | -6 | -5 | -3 | 0 | 70*
N#Cc1c(N)[nH]c(C(=O)c2ccccc2)c1-c1ccc(Cl)cc1 | 67* | nt | nt | nt | nt | 0 | 60*
O=c1c2c3c(sc2nc(NCCO)n1CCc1ccccc1)CCCCC3 | 50* | 2 | -21 | -8 | 13 | -1 | 16
CCc1ccc2c(c1)C(C)=CC(C)(C)N2 | -2 | 5 | 4 | -6 | 7 | 0 | nt
Cc1cccc(C(=O)N(Cc2ccc(C)o2)C2CCS(=O)(=O)C2)c1 (stereo unspecified) | -5 | 4 | -26 | -3 | 11 | 0 | nt
COC(=O)[C@@H](c1ccccc1)N(C)S(=O)(=O)c1cccc(S(=O)(=O)N(C)[C@@H](C(=O)OC)c2ccccc2)c1 | 53* | 6 | -7 | 0 | -1 | 0 | 32
CCCCn1c(N)c(N(CC(C)C)C(=O)CCCn2c(=O)oc3ccccc32)c(=O)[nH]c1=O | -3 | 0 | -6 | 4 | -6 | 0 | nt
O=C(COC(=O)c1cccc([N+](=O)[O-])c1)NCc1cccs1 | 52* | 0 | 29 | -8 | -6 | 0 | 63*
O=C(NCCCc1ccccc1)c1cc([N+](=O)[O-])ccc1Cl | 84* | -1 | 3 | -1 | 6 | 0 | 90*
Cn1c(-c2ccc(F)cc2)cnc1NCc1cccc([N+](=O)[O-])c1 | 76* | 1 | -9 | 14 | 6 | 0 | 78*
Cc1cc(C)cc(NC(=O)N2CCCN(Cc3c(F)cccc3Cl)CC2)c1 | 11 | -4 | -16 | 1 | -5 | 0 | nt
C(=N\Nc1nc(Nc2ccccc2)nc(N2CCOCC2)n1)/c1c[nH]c2ccccc12 | nt | 2 | -28 | nt | 18 | nt | nt
C[C@H]1CN=C(N(C)C)N1CC1CCC(C(C)(C)C)CC1 (stereo partly specified) | -21 | 4 | -13 | -24 | -4 | 0 | nt
CCC1=NN2C(=N)/C(=C\c3cccn3-c3c(C)cccc3C)C(=O)N=C2S1 | 9 | -2 | -26 | -3 | -44 | 0 | nt
COc1cc(CN2CCNC(=O)C2CC(=O)N(C)CCCN2CCOCC2)cc(OC)c1 (stereo unspecified) | 0 | 1 | 2 | 2 | 3 | 0 | nt
O=C(c1ccc(Cl)c([N+](=O)[O-])c1)N1CCN(S(=O)(=O)c2ccc(Cl)cc2)CC1 | 51* | 0 | 8 | -6 | 13 | 1 | 30*
Oc1[nH]c2ccccc2c1N=Nc1ccccc1 | -40 | 10 | 2 | -11 | -6 | 0 | nt
CCc1ccc(C(=O)NNc2cc(Cl)ccc2Cl)cc1 | 50* | 0 | -13 | -8 | 4 | 0 | 14
O=S(=O)(c1ccccc1)n1ccc(-c2cnc(-c3ccccc3)s2)n1 | 63* | -1 | 14 | -12 | 18 | 0 | 58*
C=CCNC(=S)NNC(=O)c1ccc([N+](=O)[O-])cc1 | 0 | 0 | -2 | -4 | 10 | 0 | nt
CCOC1=C2CN(S(=O)(=O)c3ccc(C)cc3)[C@H](c3ccc(CC)cc3)C[C@@H]2N(S(=O)(=O)c2ccc(C)cc2)[C@H](c2ccccc2)C1 | 18 | nt | nt | -10 | nt | 2 | nt
Cc1ccc(-c2cc(C(F)F)n3ncc(C(=O)N4CCc5ccccc5C4)c3n2)cc1 | 53* | 0 | -8 | -6 | 4 | 2 | 2
SMILES | FAS-TE inh | CRFR2-BP ag | CRFBP-R2 block | H9c2 protect | PfGluPho inh | aDG glyco act | FAS-TE inh conf
COc1ccccc1N1CCN(C(=O)C(C)NC(=O)c2cccc([N+](=O)[O-])c2)CC1 (stereo unspecified) | 80* | -2 | 21 | -1 | 5 | 0 | 86*
O=c1nc(N/N=C/c2c[nH]c3ccccc23)cn[nH]1 | -5 | 0 | -3 | -6 | 7 | 0 | nt
CCN(CC)S(=O)(=O)c1ccc(-n2cnc3cc(C)c(C)cc32)nc1 | 57* | 0 | -8 | 1 | 15 | 0 | 61*
O=C(Nc1nc(-c2cccc([N+](=O)[O-])c2)cs1)C(c1ccccc1)c1ccccc1 | 52* | 2 | 21 | -18 | 3 | 0 | 12
CC(C)c1nnc2n1N=C(c1ccc(Cl)cc1)CS2 | -1 | 1 | 6 | 16 | 3 | 0 | nt
Cc1ccc(NC(=O)C2=C(c3ccccc3)S(=O)(=O)CCS2(=O)=O)cc1 | 75* | 55* | -52 | -37 | 45 | -1 | 83*
C/C(=N\NC(=O)c1cccc(N/N=C(\C)c2ccccc2)c1)c1ccccc1 | 4 | -4 | 10 | 14 | 2 | 0 | nt
Cc1ccc(S(=O)(=O)N2CCN(Cc3ccccc3)CC2)c(C)c1N(C)S(=O)(=O)c1ccccc1 | 52* | 2 | 2 | 5 | 14 | 0 | 13
O=c1c2ccccc2nc(SCc2ccc([N+](=O)[O-])cc2)n1CCCO | 68* | 2 | -11 | -4 | 14 | 0 | 50*
Cc1ccc(C)c(CNc2ccc(S(=O)(=O)N3CCCCC3)cc2)c1 | 28 | -2 | 7 | -18 | 6 | 0 | nt
COC(=O)Nc1c(-c2ccccc2)nc2ccc(Cl)cn12 | -4 | 3 | -8 | 2 | 4 | 0 | nt
CC(NC(=O)c1ccc([N+](=O)[O-])cc1[N+](=O)[O-])c1ccc(-c2ccccc2)cc1 (stereo unspecified) | 55* | -3 | 1 | -16 | 2 | 1 | 42
O=C(NC1CCCCC1)C(c1ccccc1)N(C(=O)c1csnn1)C1CCCC1 (stereo unspecified) | 4 | 0 | -1 | -4 | -14 | 0 | nt
C=CC[C@@H](CC(=O)OC(C)(C)C)C(=O)OC[C@H]1CCCN1C(=O)[C@@H](CC=C)CC(=O)N(CCO)Cc1ccccc1 | -4 | 2 | 6 | -2 | 0 | 1 | nt
C=CCNC(=S)Nc1ccc2cn[nH]c2c1 | -6 | -2 | 4 | 4 | 11 | 0 | nt

Screening results (PubChem BioAssay)
